# Measurements: ChEMBL document CHEMBL4513216, “Probing the Open Global Health Chemical Diversity Library for Multistage-Active Starting Points for Next-Generation Antimalarials” (ACS Infect Dis, 2020)
# The campaign covered roughly 69,000 compounds. About 8,600 (12%) showed an effect of 50% or more. The full list was thinned out, with strong results kept by preference.
# Tested on: Plasmodium berghei
# Assay: Screen against P. berghei liver stage (PbLuc), transformed with Luciferase, at 10uM
# Type: functional, HepG2
# Settings: tested at 10 uM
row,Compound,INHIBITION [%]
1,O=C1NCCN1C1CCN(Cc2nc(-c3ccoc3)no2)CC1,17
2,CC(C)[C@@H]1CN(c2ncc(F)cn2)C[C@H]1NC(=O)N(C)C,23.4
3,CCn1nc(C)c(S(=O)(=O)Nc2ccccc2C(=O)OC)c1C,29.7
4,CC(CCNC(=O)NCCc1ccc(S(N)(=O)=O)cc1)c1ccccc1 (configuration not stated),54.8
5,CO[C@@H]1CCN(C(=O)c2ccccn2)[C@H]1Cc1ccccc1,-15.1
6,Cc1nc(N[C@H]2COC[C@@H]2N2CCCC2)c2cnn(C)c2n1,32.7
7,c1cnc(N2CCc3onc(CN4CCCC4)c3C2)cn1,37.5
8,COCC(=O)NCC1CCC(c2ccnc3ncnn23)CC1 (configuration not stated),15.5
9,CCNc1nc2cn(-c3ccc(OC(F)(F)F)cc3)c(=O)c-2c[nH]1,45.6
10,CC1CCCN(Cc2cccc(C(=O)Nc3nccs3)c2)C1 (configuration not stated),-37.8
11,COCCN1CCC(CNC(=O)C2(c3ccccc3)CCC2)C1 (configuration not stated),45.7
12,CCN1CCCCC1C(=O)Nc1cccc(-c2nnc[nH]2)c1 (configuration not stated),19.7
13,CS(=O)(=O)N1C[C@H](NC(=O)c2ccno2)[C@@H]2OCCC[C@@H]21,38.5
14,O=C(C1CCOC1)N1CCc2ncnc(C3CC3)c2CC1 (configuration not stated),-13.4
15,CCn1ccc(NC(=O)CCc2c(C)nn(C)c2C)n1,38.7
16,CCn1cc(CN2CCCN(C(=O)c3ccc(C#N)cc3)CC2)cn1,25.6
17,CC[C@@]1(O)CCN(CCCOc2ccc(C(N)=O)cc2)C[C@H]1O,50.5
18,CCc1nc(CNc2cc(Cl)ccc2OCC2CCCO2)no1 (configuration not stated),93.1
19,NCC(=O)N1CCC(c2ccnc(Nc3cc(C(F)(F)F)ccn3)n2)C1 (configuration not stated),19.3
20,CCC(NC(=O)CCCN1CCCCC1)c1cn2cccnc2n1 (configuration not stated),37.7
21,CC(C)CNC(=O)c1nc2c(s1)CCN(C(=O)c1cccnc1)CC2,-47.5
22,O=C(c1ccccc1F)N1CCN(CCCn2cncn2)CC1,32.3
23,CNC(=O)c1cn[nH]c1C1(C)CCCN(CC2(O)CCCCC2)C1 (configuration not stated),29.2

row,Compound,INHIBITION [%]
1,Cc1ccccc1NC(=O)N1CC[C@@H]2CN(C)S(=O)(=O)[C@@H]2CC1,-6.05
2,O=C(Cc1cccc(F)c1)N1CCN2C[C@H](Oc3cncnc3)C[C@H]2C1,39.4
3,O=C(c1cccs1)N1CCC(n2nc(-c3ccco3)ccc2=O)CC1,50.6
4,COc1ccc(-n2cccn2)c(CN2CCC3(CCNCC3)C2)c1,53
5,FC(F)(F)COc1cccc(-c2nc3c([nH]2)CCNC3)c1,36.6
6,CN(C)C(=O)C1CN(c2ncccn2)CCN1C (configuration not stated),25.8
7,CCc1cc(C(=O)N2CCCC(Cc3ccc(NC)nn3)C2)on1 (configuration not stated),60.4
8,CN(C)C(=O)CN1CCC2(CCCN(Cc3cccs3)C2)C1=O (configuration not stated),8.6
9,CN(Cc1ccccc1)CC(O)Cn1cnc2c(Cl)cc(Cl)cc2c1=O (configuration not stated),27.433
10,Cc1nc(C)n(CC2CCCCN2CC(=O)NC(C2CC2)C2CC2)n1 (configuration not stated),-24.2
11,Cc1csc(Nc2cc(C3CCCCN3C)nc(C)n2)n1 (configuration not stated),16.5
12,Cc1ccc(CNCc2ccc(-n3nc(C)cc3C)nc2)cc1,72.2
13,COc1cccc(CNc2cc(C)nc(-c3ccncc3)n2)c1O,78.9
14,CCN1CCN(C(=O)c2cc(-c3ccc(C)o3)n[nH]2)[C@H]2CS(=O)(=O)C[C@H]21,-1.04
15,CNC(=O)C1(c2cnccn2)CCCN1C(=O)c1c(F)cccc1F (configuration not stated),34
16,CC(C)(C)c1n[nH]c(C2CN(CCc3ccncc3)CCO2)n1 (configuration not stated),57.5
17,Cn1cncc1-c1nnc([C@H]2CCN(C3CCOCC3)C2)o1,4.61
18,COc1ccccc1OCCNCc1c(C(C)C)nn(C)c1N(C)C,31.3
19,O=C(c1ccc(-n2cccc2)c(F)c1)N1CCCN2CCCC2C1 (configuration not stated),-33.9
20,Cc1cnn(CC2CCCN2Cc2cc(C)on2)c1 (configuration not stated),4.585
21,O=C(NCc1nn(-c2ccccc2)c2c1CCC2)C1CC1,59.55
22,N#Cc1ccc(CN2CCOCC2)cc1,40.6
23,CCN(CCSc1ccccc1)C(=O)c1cn(C2CCC(N)CC2)nn1 (configuration not stated),-56.6

row,Compound,INHIBITION [%]
1,Cn1cc(Br)c(=O)c(NS(=O)(=O)c2ccc3c(c2)CCC3)c1,28.3
2,COCCNC(=O)CN(C)Cc1ccc(F)cc1Cl,52.2
3,CCOc1ccccc1Oc1ccc(CN)cn1,60.3
4,CN1C(=N)NC(=O)/C1=C/c1ccc(-c2ccc(Br)cc2)o1,10.1
5,O=C(c1cccc(C2CCNC2)c1)N1CCC(c2ccncc2)CC1 (configuration not stated),-19.1
6,COc1ccc(C(C)NCc2cccs2)cc1Cn1cccn1 (configuration not stated),10.6
7,Cc1nc(O)c2nnn(C[C@H]3CCCN3C(=O)C3CCCC3)c2n1,30.4
8,O=C(O)c1cncc(Cc2ccccc2F)c1,-8.58
9,Cc1cccc(-c2nc(CNC3CCc4nc(C)nn4C3)no2)c1 (configuration not stated),19.6
10,Cc1csc([C@@H]2C[C@H]3CN(c4ncc(F)cn4)C[C@H]3O2)n1,22.6
11,CS(=O)(=O)NCc1nnc2n1CCN(CC1CC1)C2,39.2
12,CS(=O)(=O)NCCCN1CCCCC1c1cc2ccccc2[nH]1 (configuration not stated),52
13,O=C(NCC1CCCCC1)N1C[C@@H]2C[C@H](C(=O)N3CCCC3)[C@H](C1)O2,48.2
14,Cc1ccc(C)c(CC(=O)NC2CCS(=O)(=O)CC2)c1,41.5
15,CC(=O)NC[C@]1(O)CCN(C(=O)c2ccc3c(c2)OCO3)C[C@H]1O,59
16,CCC(NC(=O)c1ccoc1)c1ccccc1OCC(=O)N1CCCC1 (configuration not stated),29.05
17,O=C(CCC(=O)N1CCC(c2noc3cc(F)ccc23)CC1)NC1CC1,10.5
18,COc1ccc2c(ccn2CCC(=O)NCCC(=O)O)c1,42.1
19,C[S+]([O-])CCNC(=O)N1CCSC2(CCCCC2)C1 (configuration not stated),25.4
20,CCOc1cc(F)ccc1NC1CCN(CC(F)(F)F)C1=O (configuration not stated),-6.51
21,Cn1cc(N2CCCC(SCc3ccco3)C2=O)cn1 (configuration not stated),9.79
